From PubChem BioAssay
Mtb betalactam – beta-lactam sensitization of Mtb H37Rv | inhibition, % at 25 µM | M. tuberculosis H37Rv growth with meropenem, percent inhibition | hit rate 0.27% among 330,000; call rule not given here;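 also: growth measured after seven days incubation then overnight dye step; 0% = bacteria only wells and 100% = bacteria with antibiotic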
Rv3671c inh – Rv3671c (M. tuberculosis) protease inhibition | P9WHR9 | inhibition, % at 5.96 µM | hit rate 0.048% among 320,000 | AID 2606; in the data active = inhibition above about 38%;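 also: extracellular domain of Rv3671c used as enzyme; 0% = enzyme with DMSO and 100% = no enzyme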
Mtb FBA inh – inhibits M. tuberculosis FBA enzyme | P9WQA3 | purified M. tuberculosis FBA, fluorescence read-out | inhibition, % at 1 µM | hit rate 2.3% among 360,000 | AID 588726;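 also: 0% = vehicle and 100% = reference inhibitor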
Target sequence (P9WQA3 whole entry, looked up): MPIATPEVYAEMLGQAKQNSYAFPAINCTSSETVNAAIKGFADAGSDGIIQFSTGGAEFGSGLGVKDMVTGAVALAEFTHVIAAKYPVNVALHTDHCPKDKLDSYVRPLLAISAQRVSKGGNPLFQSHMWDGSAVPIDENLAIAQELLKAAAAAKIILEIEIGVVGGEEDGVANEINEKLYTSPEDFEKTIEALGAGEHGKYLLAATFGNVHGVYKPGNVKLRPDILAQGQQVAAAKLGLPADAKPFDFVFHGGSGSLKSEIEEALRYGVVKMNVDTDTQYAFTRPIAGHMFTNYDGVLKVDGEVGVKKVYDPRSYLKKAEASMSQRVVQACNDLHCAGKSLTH
GDH-TPI counter-1 – inhibits GDH-TPI coupling enzymes, artifact for Mtb FBA screen | inhibition, % at 4.8 µM | hit rate 1.2% among 360,000 | AID 588335 | GDH-TPI coupled enzyme counterscreen, NADH absorbance; in the data active = inhibition above about 30%;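 also: 0% = DMSO wells and 100% = wells lacking the enzyme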
RecA intein inh – Mtb RecA intein splicing inhibition; P9WHJ3; cell-free RecA intein splicing, fluorescence; inhibition, % (concentration not given with the values); hit rate 0.75% among 290,000; AID 2221; in the data active = inhibition above about 30%;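 also: 0% = vehicle wells and 100% = reference inhibitor control wells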
Mtb UGM inh – blocks M. tuberculosis UGM enzyme; purified UGM, fluorescence polarization probe displacement; inhibition, % at 10 µM; hit rate 0.06% among 320,000; AID 504406; in the data active = inhibition above about 10%, passing the limit was not always enough
Mtb FBA inh conf – confirmation of M. tuberculosis fructose-bisphosphate aldolase inhibitors. shares compounds with Mtb FBA inh. purified M. tuberculosis FBA, fluorescence read-out. inhibition, % at 1 µM. hit rate 78% among 5,600;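 also: 0% = vehicle wells and 100% = reference inhibitor wells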
GDH-TPI counter-2 – GDH-TPI inhibition counter-screen for FBA inhibitors; shares compounds with Mtb FBA inh; GDH-TPI coupled enzyme counterscreen, fluorescence; inhibition, % at 1 µM; hit rate 81% among 5,600; AID 652141; in the data active = inhibition above about 10%
Starred values were filed as active, the others as inactive; i = inactive; x = no result shown; + = active, no number. Sampled rows, rich in hits. Any-hit rate of the full collection: about 4%. Rule as the data show it, unless noted: active = inhibition above about 27%; inactive = the rest.

SMILES | Mtb betalactam | Rv3671c inh | Mtb FBA inh | GDH-TPI counter-1 | RecA intein inh | Mtb UGM inh | Mtb FBA inh conf | GDH-TPI counter-2
COCCn1cc(C(=O)N2CCC3(CC2)OCCO3)c2c3ccccc3n(C)c2c1=O | -1 | 1 | 37* | 13 | x | 2 | 144* | 120*
CCc1ccc2[nH]c(=O)c(C3C(C#N)=C(N)Oc4c3ccc3cccnc43)cc2c1 (configuration not stated) | 10 | -3 | 2 | 25 | 13 | 0 | x | x
Cn1c(=O)c2cc(NC(=S)NC3CCCCC3)ccc2n1Cc1ccc(F)cc1 | x | x | 17 | 12 | x | x | x | x
COc1ccc(Cl)cc1-c1nc(SCC(=O)NC(C)(C)C)n[nH]1 | -1 | 9 | 29* | -8 | -3 | 0 | 100* | 93*
O=[N+]([O-])c1ccc(SCCc2ccccn2)cc1 | -2 | -3 | -2 | 13 | 3 | 0 | x | x
COc1ccc(-c2ccc(-c3noc(C4CCCCC4)n3)c(OC)n2)cc1 | 96 | -12 | 28* | 7 | -4 | 3 | + | +
N#C/C(=C\c1cccs1)c1nc2ccccc2[nH]1 | -4 | -13 | -3 | 29 | -2 | 0 | x | x
CC1CN(C(=S)NC(=O)c2ccccc2)CC(C)O1 (configuration not stated) | -11 | 6 | -2 | 6 | -3 | -1 | x | x
CN(C)c1nc(OCCNC(=O)Nc2ccccc2)nc(N(C)C)n1 | -3 | -3 | 1 | 1 | 1 | 0 | x | x
Cc1cc(OCC(=O)NC(Cc2ccc(Cl)cc2)C(=O)O)c2c3c(c(=O)oc2c1)CCCC3 (configuration not stated) | -7 | 2 | 70* | 14 | x | 1 | 0 | -4
NC(=O)c1cccn(Cc2ccc(C(F)(F)F)cc2)c1=O | -1 | 5 | 52* | 11 | -1 | -4 | 96* | 72*
O=C(/C=C/c1ccccc1)NC(=O)c1ccccc1O | 1 | -2 | 1 | 4 | 2 | -1 | x | x
Cc1ccccc1N(CC(=O)N1CCN(c2ccccc2)CC1)S(C)(=O)=O | -4 | -2 | 28* | 4 | 2 | 1 | 52* | 37*
CCCN1C(=O)c2ccccc2NC1c1ccc(Cl)cc1 (configuration not stated) | 6 | -3 | 60* | 11 | 2 | -1 | 132* | 107*
O=C(c1coc(=O)c(Br)c1)N1CCOCC1 | x | x | 98* | 18 | -4 | x | 2 | -3
CCCCC1CCCOC(C(=O)NCCNCCO)(C(F)(F)F)C1 (configuration not stated) | -3 | -2 | -2 | -1 | 0 | -3 | x | x
O=c1c2ccccc2nc2n1C(CSCc1ccc(Cl)cc1)CS2 (configuration not stated) | 4 | -6 | 3 | -8 | 7 | 2 | x | x
CC(c1nccs1)N(C)c1nc2nonc2nc1N(C)C (configuration not stated) | -3 | 1 | 2 | 25 | -1 | 0 | x | x
Cc1cc(C)c2nc(-c3cccnc3)cc(C(=O)NC(C)c3cnn(C)c3C)c2c1 (configuration not stated) | -23 | 9 | 40* | 6 | 0 | 2 | + | 169*
CC(=O)Oc1ccc2c(C)cc(=O)[nH]c2c1 | 73 | 7 | 58* | 8 | 9 | -3 | 10 | -3
CCN1C(=O)[C@H]2[C@@H](c3ccc(C)cc3)N3C(=O)N(c4cccc(Br)c4)C(=O)[C@@]3(Cc3ccccc3)[C@H]2C1=O | -3 | 1 | 4 | 16 | 10 | -6 | x | x
CC(C)NC(=O)COC(=O)c1ccc(Cl)c(S(=O)(=O)N2CCCC2)c1 | -1 | 2 | 40* | 7 | x | -2 | 124* | 95*
C=CCNC(=O)/C(=C/c1ccco1)NC(=O)c1ccc(Br)o1 | -9 | 2 | 2 | 2 | -3 | 1 | x | x
CC(=O)O[C@H]1CCC2C3CCC4=CC(=O)CCC4=C3C=C[C@@]21C (some centres not stated) | 4 | 4 | 5 | 18 | -12 | 1 | x | x
Nc1ccc2c(c1)[nH]c(=O)c1ccccc12 | x | x | 69* | 5 | x | x | 3 | 3
COc1ccc(S(=O)(=O)N2CCN(C(=O)c3cccs3)CC2)cc1 | -6 | -4 | 79* | 0 | 2 | 1 | + | 172*
CCC(=O)c1ccc(/C=C/c2nc3ccccc3n2C)o1 | -1 | 1 | 83* | 11 | i | 1 | -5 | -5
